The results in this text go back to PubChem BioAssay (NCI).

This is part of a sample that, as a whole, favours compounds with a hit. Of some 83,000 tested, about 20% had one in any assay.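 Percent growth is the endpoint: 0 to 100 indicates growth inhibition (40 means 60% inhibition), 0 means no net growth, and negative values indicate cell death.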 Values without a mark were called inactive. Calls of active or inactive are those of the source. Rule for the calls: active = growth percent below 10; inactive = the rest.

The assay deals with HL-60(TB) leukemia. The assay can be described thus: NCI-60 one-dose screen, 48 h (100 = growth as untreated, 0 = no growth, -100 = all killed). The settings on record: 10 µM unless noted.
Take `O=C(Nc1ccc(Cl)c([N+](=O)[O-])c1)Nc1nc2ccccc2s1`: the growth was 91.3%. Take `COC(CCCl)c1ccc(Cl)cc1` (stereo not given): the growth was 94.2%. Consider `COc1c(C)cnc(CSc2nc(-c3ccc(C)cc3)cn2-c2ccc(Cl)cc2)c1C`, for which the growth was 95.8%. As for `CC(=O)ON1CCCC(P(=O)(OCCSC(=O)C(C)(C)C)OCCSC(=O)C(C)(C)C)C1=O` (stereo not given), the growth was 14%. On to `CC(=O)NNC(=O)c1sc(NC(C)=O)nc1C`, for which the growth is 101%. The value for `C=C(C=O)C1CCC2(C(=O)O)CCC3(C)C(CCC4C5(C)CCC(O)C(C)(C)C5CCC43C)C12` (stereo not given) was 6.38% (active); that for `COc1ccc(C(=O)/C=C/c2cc(-c3cc(OC)c(OC)c(OC)c3)n[nH]2)cc1OC` was 3.15% (active); that for `COc1cc2c(cc1OCCCCCn1c(-c3ccc(OCc4ccccc4)cc3)nc3cc(N4CCOCC4)ccc31)N=C[C@@H]1CCCN1C2=O` was 12.7%. As to `c1ccc2c(c1)OC1OC2Oc2ccccc21`, the growth is 80%. For `CCN1CCN(c2nc(C)cc(N(CCNc3ccnc4cc(Cl)ccc34)Cc3ccc4c(c3)OCO4)n2)CC1`, the growth is -57.7% (active).

Consider `CC(C)(C)Nc1c(-c2c3ccccc3cc3ccccc23)nc2ccccn12`, for which the growth is 74.4%.

`CCN1CC(CCN2CCOCC2)C(C(c2ccccc2)c2ccccc2)C1=O` (stereo not given): the growth was 113%. As to `CN(C)CCC(=O)C1CC1`, the growth is 93.9%. As for `COc1ccc2c(c1)OC13Oc4cc(OC)ccc4C=C1CCCC3=C2`, the growth is 7.56% (active). In the case of `O=C1Nc2ccccc2/C1=C\c1c(-c2ccccc2)nc2ccccn12`, the growth is -10.7% (active).

`C#CCOc1ccc(C2=NN(C)C3N=C(Cl)c4ncn(C)c4N23)cc1OCC#C` (stereo not given): the growth is 98.6%. Regarding `C/C(=N\N=C1/SCC(=O)N1c1ccccc1)c1ccco1`, the growth was 99%. With `COc1cc(-c2nc3sccn3c2-c2ccnc(NCCCNS(=O)(=O)c3ccc(F)cc3)n2)ccc1F` the figure was 64.9%; with `C=CC1(C)C(O[Si](C)(C)C(C)(C)C)CC2C3OC(=O)NC31c1cccc3c1[C@H](C(=O)N3C)C2(C)C` (stereo not given in full), 22.9%; with `Cn1cc(-c2nonc2-c2c[nH]c3ccccc23)c2cc(Br)ccc21`, 38.2%. `Cc1ccc2c(Cn3cc(CSc4nc5ccccc5o4)nn3)cc(=O)oc2c1`: the growth was 109%.

As for `Cc1ccc2c(c1)O/C(=C\c1ccc([N+](=O)[O-])o1)C2=O`, the growth was 17.2%. With `CS(=O)(=O)Nc1cc(-c2ccc3ncnc(Nc4ccc5c(cnn5Cc5ccc(F)cc5)c4)c3c2)cnc1Cl` the figure was 23%. The value for `O=S(=O)(Nc1cc(F)cc(F)c1)c1ccc(-c2cnc(C3CC3)o2)cc1` was 9.05% (active). The value for `Clc1ccc2sc(-c3ccccc3)nc2c1` was 86.2%; that for `O=S(=O)(CCN1CCOCC1)Nc1cncc(-c2ccc3ncnc(Nc4ccc(F)c(Cl)c4)c3c2)c1` was 110%; that for `CN(C)c1ccc(/C=C(\C#N)c2cc3ccccc3[nH]2)cc1` was 22.2%.

With `CC1(C)CC(=O)C2=C(C1)C(c1ccc(Cl)cc1)n1ncc(C#N)c1N2` (stereo not given), the growth is 97.9%. The value for `c1ccc2c(c1)nc(-n1ccnc1)c1nc3ccccc3n12` was 101%. The value for `Nc1nc(SCc2ccccc2)c2ncn(C3CCCC3)c2n1` was 75.2%; that for `COc1ccc(Cn2cc(COc3cc(/C=C/C(=O)c4cc(OC)c(OC)c(OC)c4)ccc3OC)nn2)cc1` was 80.3%.

Regarding `CCC(=O)Oc1ccc2c(c1)CC[C@@H]1[C@@H]2CC[C@]2(C)C[C@H](OC(=O)CC)C[C@@H]12`, the growth is 30.8%. As to `COc1ccc(OC)c([N+](=O)[O-])c1C(=O)CNC(C)=O`, the growth is 104%. Regarding `O=c1nc2sc3nc4ccccc4cc3cc-2s1`, the growth is 99%.

With `COc1cc2oc(-c3cccc(C(=O)Nc4ccc(Cl)cc4)c3)cc(=O)c2c(OC)c1OC`, the growth was -11.1% (active). The value for `COc1cc(-c2cc(C(=O)N3CCN(C(=O)c4ccccc4NCc4cccs4)CC3)nc3cc(-c4ccccc4)nn23)cc(OC)c1OC` was 82.7%; that for `O=C(/C=C\c1ccccc1Cl)c1ccccc1` was 110%. Take `COc1ccc(/C=N/Nc2nc3ccccc3s2)cc1`: the growth is 84.9%. In the case of `COc1cccc(OC)c1C(=O)N[C@@H]1C(=O)N2[C@@H]1SC(C)(C)[C@@H]2C(=O)O`, the growth was 94.3%. In the case of `O=C(Oc1ccc[nH]c1=O)c1cccc(Cl)c1`, the growth is 87.6%.
